# Where “and” joins values, the source holds several entries; their conditions need not be identical. Equal entries are not always repeated. Results filed as inconclusive are left out. A call without a number means that no potency is given here. A number with no mark means an inactive call. Calls of active or inactive are those of the source. The call rests on the fitted dose curve; in most records, active means well fitted inhibition curve with a large enough effect; inconclusive means small, poorly fitted or top-dose-only effect; inactive means flat fitted curve, though single readings scatter. Starred links: 1 amine or outer side, 2 acyl side, 3 side chain; linkers in the order of their positions; H or OH if unused. Positions of bridges follow the written chain, without caps; N, C: chain ends. Non-standard residues stand in square brackets, D forms with d. Residues, ends and D or L forms follow the SMILES beside them. Chains are numbered I, II in the order given. Actinocin(9to1) = Cc1c2oc3c(C)ccc(C(=O)[*:1])c3nc-2c(C(=O)[*:2])c(N)c1=O; NMeV = CN[CH](C(=O)O)C(C)C; Sar = CNCC(=O)O
# Test system: Zika virus NS2B-NS3 protease
# Test: Primary screen GU AMC qHTS for Zika virus inhibitors (AID 1347154); further: nearly all actives have a fitted effect of over 70% in size
# Conditions: Zika NS2B-NS3 unlinked protease, AMC fluorogenic substrate; series mostly up to 54.1 µM
# Outline: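 Unlinked Zika NS2B hydrophilic domain–NS3 protease complex at 25 nM in 10 mM Tris-HCl pH 8.0, 0.01% Tween 20, with an AMC peptide substrate. Fluorescence change (340/450 nm) over 15 min at room temperature, normalized to controls, fitted to 4-parameter Hill.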
# Potency means the concentration at half of the fitted maximal effect.
Compound,Potency,"activity change, negative = inhibition"
O=C(O)C(=O)Nc1cccc(C2=NN=N[N]2)c1,inactive,–
Cc1[nH]c(C=C2C(=O)Nc3ccccc32)c(C)c1CCC(=O)O,inactive,–
COc1ccc(Nc2nccc(NCCO)n2)cc1,inactive,–
COC(=O)[C@@H]1[C@H]2C[C@@H]3c4[nH]c5ccccc5c4CCN3C[C@@H]2CC[C@@H]1O,inactive,–
CC(=O)O[C@H]1C[C@@H]2CC[C@H]3[C@H]4C[C@H]([N+]5(C)CCCCC5)[C@@H](OC(C)=O)[C@@]4(C)CC[C@@H]3[C@@]2(C)C[C@H]1N1CCCCC1,inactive,–
CC1(C)CC(O)CC(C)(C)N1[O],inactive,–
COc1cc2c(cc1OC)[C@@H]1C(=O)c3ccc4c(c3O[C@@H]1CO2)C=CC(C)(C)O4,inactive,–
OCc1ccccc1O[C@@H]1O[C@H](CO)[C@H](O)[C@H](O)[C@H]1O,inactive,–
C[C@]12CCC(=O)C=C1[C@@H]1CC1[C@H]1[C@H]3[C@@H]4C[C@H]4[C@@]4(CCC(=O)O4)[C@@]3(C)CC[C@H]12 (stereo not given in full),inactive,–
CN1[C@H]2CC(OC(=O)[C@@H](CO)c3ccccc3)C[C@H]1[C@H]1O[C@H]12 (stereo not given in full),inactive,–
COc1ccnc2[nH]cc(C(=O)C(=O)N3CCN(C(=O)c4ccccc4)C[C@@H]3C)c12,inactive,–
Cc1cn([C@@H]2O[C@H](CO)[C@@H](O)[C@H]2F)c(=O)[nH]c1=O,inactive,–
CC1(C)[C@H](O[C@H]2O[C@H](C(=O)O)[C@@H](O)[C@H](O)[C@H]2O[C@@H]2O[C@H](C(=O)O)[C@@H](O)[C@H](O)[C@H]2O)CC[C@@]2(C)[C@H]1CC[C@]1(C)[C@H]2C(=O)C=C2[C@H]3C[C@@](C)(C(=O)O)CC[C@]3(C)CC[C@]21C,inactive,–
CC[C@@]1([C@@H]2O[C@@H]([C@H]3O[C@@](O)(CO)[C@H](C)C[C@H]3C)C[C@H]2C)CC[C@H]([C@]2(C)CC[C@]3(C[C@H](O)[C@@H](C)[C@@H]([C@@H](C)[C@@H](OC)[C@H](C)C(=O)O)O3)O2)O1,inactive,–
Cc1nc(NC(=O)N2CCC[C@@H]2C(N)=O)sc1-c1ccnc(C(C)(C)C(F)(F)F)c1,inactive,–
CNC(=O)Nc1ccc(-c2nc(N3CC4CCC(C3)O4)c3cnn(C4CCC5(CC4)OCCO5)c3n2)cc1,inactive,–
Cn1cc(C[C@@H](N)C(=O)O)c2ccccc21,inactive,–
CCn1c(=O)c2c(nc(C=Cc3ccc(OC)c(OC)c3)n2C)n(CC)c1=O,inactive,–

Compound,Potency,"activity change, negative = inhibition"
C[C@H]1COc2c(N3CCN(C)CC3)c(F)cc3c(=O)c(C(=O)O)cn1c23,27.1 µM (active) and 10.6 µM (active),–
CC(=O)ON=C1C(c2c(O)[nH]c3cc(Br)ccc23)=Nc2ccccc21,inactive,–
Cc1cc(-c2nnc3n2CCCCC3)c(C)n1-c1ccccc1,inactive,–
Cc1cnc(NC(=O)Nc2cc(Br)c(C)cc2OC[C@@H]2CNCCO2)cn1,inactive,–
Cn1c(Nc2ccc(C(F)(F)F)cc2)nc2cc(Oc3ccnc(-c4ncc(C(F)(F)F)[nH]4)c3)ccc21,inactive,–
CC(C)(C)[C@H](NC(=O)c1ccc(N)c(Cl)c1)C(=O)N1CCC[C@@H]1C(=O)N[C@H](C#N)CC(=O)O,–,6.17% [at 6.83 µM]
O=C(C=Cc1ccc(CN(CCO)CCc2c[nH]c3ccccc23)cc1)NO,inactive,–
O=[N+]([O-])c1cn2c(n1)OC[C@@H](OCc1ccc(OC(F)(F)F)cc1)C2,inactive,–
CC(C)(C)c1nc2c3cc[nH]c(=O)c3c3cc(F)ccc3c2[nH]1,inactive,–
CCN1CCN(C(=O)N[C@H](C(=O)N[C@@H]2C(=O)N3C(C(=O)O)=C(CSc4nnnn4C)CS[C@@H]23)c2ccc(O)cc2)C(=O)C1=O,inactive,–
O=C(O)CCCCCC(=O)NN=C1CCCC1,inactive,–
C[C@H]1O[C@H](O[C@H]2[C@H](O)[C@@H](O)[C@@H](O[C@H]3[C@H](O)[C@@H](O)C(O)O[C@H]3CO)O[C@H]2CO)[C@H](O)[C@@H](O)[C@H]1N[C@H]1C=C(CO)[C@@H](O)[C@H](O)[C@@H]1O (stereo not given in full),inactive,–
CCOc1cc2ncc(C#N)c(Nc3ccc(OCc4ccccn4)c(Cl)c3)c2cc1NC(=O)C=CCN(C)C,inactive,–
O=C(C[C@@H]1CC=CCCC(=O)O[C@H](c2ccccc2)CNC1=O)NCc1ccc(Cl)cc1,inactive,–
CNC(=O)c1ccc(Nc2cc(Nc3ccccc3S(=O)(=O)C(C)C)c3cc[nH]c3n2)nc1,inactive,–
OCC(O)C(O)C(O)CO (stereo not given),inactive,–
"Cc1c2oc3c(C)ccc(C(=O)NC4C(=O)NC(C(C)C)C(=O)N5CCCC5C(=O)N(C)CC(=O)N(C)C(C(C)C)C(=O)OC4C)c3nc-2c(C(=O)NC2C(=O)NC(C(C)C)C(=O)N3CCCC3C(=O)N(C)CC(=O)N(C)C(C(C)C)C(=O)OC2C)c(N)c1=O (stereo not given) (I: TVP[Sar][NMeV] / II: TVP[Sar][NMeV]; ester I:1-I:C, II:1-II:C; linker I:N-II:N via Actinocin(9to1); configuration not given here)",inactive,–
